According to the supplement of paper PMC12645437, “Orthogonal IMiD-Degron Pairs Induce Selective Protein Degradation in Cells” (ACS Chemical Biology, 2025):
Whole data set: some 8,300 sequences, median “log2 fold change of degron read counts, EGFP-low vs EGFP+ sorted cells (limma voom), compound-induced degradation” near -1.1, cut for the highest 2% near 3.2. For the sample, the highest values were picked, then their nearest neighbours and some sequences at random.

T1: CRBN, Q96SW2
T1 chain: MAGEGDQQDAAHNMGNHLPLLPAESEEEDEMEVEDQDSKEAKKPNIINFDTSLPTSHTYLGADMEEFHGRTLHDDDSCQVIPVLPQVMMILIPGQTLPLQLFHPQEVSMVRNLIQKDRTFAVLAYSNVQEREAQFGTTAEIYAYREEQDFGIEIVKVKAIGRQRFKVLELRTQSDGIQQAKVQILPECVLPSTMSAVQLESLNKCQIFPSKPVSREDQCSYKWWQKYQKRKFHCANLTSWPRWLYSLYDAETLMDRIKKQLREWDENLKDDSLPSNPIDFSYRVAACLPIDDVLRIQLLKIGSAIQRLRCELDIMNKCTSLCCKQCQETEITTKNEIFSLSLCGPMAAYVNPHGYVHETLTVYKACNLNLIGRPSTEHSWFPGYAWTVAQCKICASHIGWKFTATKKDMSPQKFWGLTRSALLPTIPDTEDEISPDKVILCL


Biological target: T1, CRBN, Q96SW2
Test: log2 fold change of degron read counts, EGFP-low vs EGFP+ sorted cells (limma voom), compound-induced degradation; higher = more compound-induced degradation of the degron-EGFP fusion; degrons are variants of IKZF1/3 zinc finger 2; compound dose not given here
Details: Jurkat, 18 h
Description: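 Pooled library of 8380 IKZF3 ZF2 degron mutants (positions 146-167 varied within the IKZF3 130-189 degron; only the varied core is printed, flanks not printed) fused to EGFP with IRES-mCherry, lentivirally expressed in Jurkat cells. mCherry+ cells were treated with one IMiD compound for 18 h (dose not stated) and FACS-sorted into EGFP-low and EGFP+ populations. Degron sequences were counted by NGS, and log2FC (EGFP-low vs EGFP+) was estimated by limma voom over 3 biological replicates.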

[1] = compound: compound 19 (5-tert-butyl-thalidomide)
[2] = compound: compound 22 (5-morpholino-thalidomide)
[3] = compound: compound 33 (diphenyl IMiD analogue)
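Also: pooled lentiviral library of zinc finger degron-EGFP fusions in mCherry-positive Jurkat cells, FACS-sorted after compound exposure, with degron abundance counted by next-generation sequencing.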

Sequence | log2 fold change of degron read counts [1] | log2 fold change of degron read counts [2] | log2 fold change of degron read counts [3] | log2 fold change of degron read counts (compound: thalidomide)
FDCPICGREFTQKGNLLRHIKL [46F_47D_49P_50I_52G_53R_54E_55F_67L_, Q9UKT9] | -1.43 | -1.65 | -0.206 | 0.273
FQCPICGHKFTQKGNLLRHIKL [46F_47Q_49P_50I_52G_53H_54K_55F_67L_, Q9UKT9] | -1.95 | -1.73 | -1.82 | 0.342
FDCDICGATFTQKGNLLRHIKL [46F_47D_49D_50I_52G_53A_54T_55F_67L_, Q9UKT9] | -0.229 | -1.86 | -1.66 | -1.78
FICNQCGAGFTQKGNLLRHIKL [46F_47I_49N_50Q_52G_53A_54G_55F_67L_, Q9UKT9] | -2.57 | -1.54 | -0.787 | -0.966
FYCPICGHNFTQKGNLLRHIKL [46F_47Y_49P_50I_52G_53H_54N_55F_67L_, Q9UKT9] | -1.61 | -1.84 | -0.993 | -1.92
LVCPICGFPCTQKGNLLRHIKL [46L_47V_49P_50I_52G_53F_54P_55C_67L_, Q9UKT9] | 0.138 | 1.61 | 0.747 | 1.9
LLCPICGFSCTQKGNLLRHIKL [46L_47L_49P_50I_52G_53F_54S_55C_67L_, Q9UKT9] | 1.38 | 0.88 | 1.79 | 2.5
LACPICGFSCTQKGNLLRHIKL [46L_47A_49P_50I_52G_53F_54S_55C_67L_, Q9UKT9] | 3.69 | 3.18 | 2.48 | 2.94
LGCPICGFECTQKGNLLRHIKL [46L_47G_49P_50I_52G_53F_54E_55C_67L_, Q9UKT9] | 1.95 | 0.368 | 0.47 | 0.369
LDCPICGFSCTQKGNLLRHIKL [46L_47D_49P_50I_52G_53F_54S_55C_67L_, Q9UKT9] | 1.61 | 0.446 | 1.19 | 2.17
LICPICGFSCTQKGNLLRHIKL [46L_47I_49P_50I_52G_53F_54S_55C_67L_, Q9UKT9] | 0.996 | 3.08 | 2.1 | 3.18
LGCPICGFSCTQKGNLLRHIKL [46L_47G_49P_50I_52G_53F_54S_55C_67L_, Q9UKT9] | 3.62 | 2.62 | 2.12 | 1.55
LMCPICGFSCTQKGNLLRHIKL [46L_47M_49P_50I_52G_53F_54S_55C_67L_, Q9UKT9] | 1.63 | 2.78 | 2.99 | 2.69
LKCPICGFSCTQKGNLLRHIKL [46L_47K_49P_50I_52G_53F_54S_55C_67L_, Q9UKT9] | 1.33 | -0.186 | -0.695 | 1.64
LHCPICGFSCTQKGNLLRHIKL [46L_47H_49P_50I_52G_53F_54S_55C_67L_, Q9UKT9] | 3.33 | 3.49 | 2.83 | 2.54
LECPICGFSCTQKGNLLRHIKL [46L_47E_49P_50I_52G_53F_54S_55C_67L_, Q9UKT9] | 1.9 | 0.453 | 2.42 | 3.62
LSCPICGFSCTQKGNLLRHIKL [46L_47S_49P_50I_52G_53F_54S_55C_67L_, Q9UKT9] | 3.04 | 3.05 | 2.54 | 2.8
LTCEICGFWCTQKGNLLRHIKL [46L_47T_49E_50I_52G_53F_54W_55C_67L_, Q9UKT9] | -0.648 | -0.501 | 0.784 | 0.539

Sequence | log2 fold change of degron read counts [1] | log2 fold change of degron read counts [2] | log2 fold change of degron read counts [3] | log2 fold change of degron read counts (compound: thalidomide)
FDCDICGAAFTQKGNLLRHIKL [46F_47D_49D_50I_52G_53A_54A_55F_67L_, Q9UKT9] | 0.561 | -1.32 | -1.46 | -0.827
FRCEICGHVFTQKGNLLRHIKL [46F_47R_49E_50I_52G_53H_54V_55F_67L_, Q9UKT9] | -2.92 | -3.64 | -1.71 | -2.21
FMCNVCGAAFTQKGNLLRHIKL [46F_47M_49N_50V_52G_53A_54A_55F_67L_, Q9UKT9] | -1.07 | -0.0279 | 2 | 0.272
FTCEVCGAGFTQKGNLLRHIKL [46F_47T_49E_50V_52G_53A_54G_55F_67L_, Q9UKT9] | 2.39 | 2.34 | 2.42 | 2.32
FNCDVCGAFFTQKGNLLRHIKL [46F_47N_49D_50V_52G_53A_54F_55F_67L_, Q9UKT9] | -1.57 | -2.42 | -1.91 | -2.42
LDCNQCGFCCTQKGNLLRHIKL [46L_47D_49N_50Q_52G_53F_54C_55C_67L_, Q9UKT9] | -2.36 | -3.41 | -2.85 | -2.58
FTCEICGAWFTQKGNLLRHIKL [46F_47T_49E_50I_52G_53A_54W_55F_67L_, Q9UKT9] | -0.788 | -0.479 | 1.12 | 1.04
FRCSVCGHLFTQKGNLLRHIKL [46F_47R_49S_50V_52G_53H_54L_55F_67L_, Q9UKT9] | -2.53 | -3.16 | -2.34 | -2.39
LYCNQCGFQCTQKGNLLRHIKL [46L_47Y_49N_50Q_52G_53F_54Q_55C_67L_, Q9UKT9] | -1.36 | -0.758 | -1.33 | -2.14
LWCPICGFECTQKGNLLRHIKL [46L_47W_49P_50I_52G_53F_54E_55C_67L_, Q9UKT9] | 2.12 | 2.64 | 2.17 | 0.382
LQCPICGFSCTQKGNLLRHIKL [46L_47Q_49P_50I_52G_53F_54S_55C_67L_, Q9UKT9] | 2.67 | 2.76 | 2.41 | 3.53
LTCPICGFECTQKGNLLRHIKL [46L_47T_49P_50I_52G_53F_54E_55C_67L_, Q9UKT9] | 0.6 | 1.64 | 1.55 | 2.4
LYCPICGFSCTQKGNLLRHIKL [46L_47Y_49P_50I_52G_53F_54S_55C_67L_, Q9UKT9] | 3.73 | 3.72 | 3.09 | 2.7
LYCPICGFECTQKGNLLRHIKL [46L_47Y_49P_50I_52G_53F_54E_55C_67L_, Q9UKT9] | 2.78 | 2.56 | 2.08 | 0.736
LQCPICGFGCTQKGNLLRHIKL [46L_47Q_49P_50I_52G_53F_54G_55C_67L_, Q9UKT9] | 2.46 | 2.07 | 1.63 | 3.23
LTCPICGFSCTQKGNLLRHIKL [46L_47T_49P_50I_52G_53F_54S_55C_67L_, Q9UKT9] | 2.51 | 3.37 | 2.87 | 3.49
LWCPICGFSCTQKGNLLRHIKL [46L_47W_49P_50I_52G_53F_54S_55C_67L_, Q9UKT9] | 3.31 | 3.57 | 2.84 | 2.33
LQCPICGFWCTQKGNLLRHIKL [46L_47Q_49P_50I_52G_53F_54W_55C_67L_, Q9UKT9] | 0.033 | 0.594 | 1.15 | 2.58
